Source: the supplement of paper PMC10849652
About 8,800 targets were measured; listed, in parts, are those with a hit and a random draw of the rest. About 0.5% of all pairs of compound and target were hits.

Tests used:
Assay in all cases: log2 fold change, soluble protein after heating vs DMSO (PISA); higher = thermal stabilisation; K562 lysate, 10 uM; active = over 0.2 and 3.5 SD of the protein, either way, in both replicates (recomputed)
[1] = compound: CC1=C2C(=CC=C1)N=C(N(C2=O)C3=CC=CC=C3C)CN4C=NC5=C(N=CN=C54)N
Procedure, shortened: (§1)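 K562 pellets were dounce-homogenised in PBS pH 7.4 containing 1 mM MgCl2, and the crude extract, at 1 mg/mL protein, was exposed to 10 μM compound for 30 min. Aliquots were heated for 3 min across 48°C-58°C, pooled, brought to 0.5% NP-40 at 4°C and spun at 21,000xg for 90 min, with the supernatant taken as soluble protein. TMTpro 16plex LC-MS/MS with equalised channel sums quantified that protein. Values are log-two fold changes in thermal stability relative to solvent controls, taken from duplicates.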

[2] = compound: Cc1sc2c(c1C)C(c1ccc(Cl)cc1)=N[C@@H](CC(=O)OC(C)(C)C)c1nnc(C)n1-2
Procedure, shortened: as §1

[3] = compound: c1ccc([C@@H]2C[C@H]2NC2CCNCC2)cc1
Procedure, shortened: as §1

[4] = compound: C1=CC=C(C=C1)[C@H](COC2=CC3=C(C=C2)NC(=O)N3)NC(=O)C4=CC=CN(C4=O)CC5=CC(=C(C=C5)F)F
Procedure, shortened: as §1

[5] = compound: CC1=C(SC2=C1C(=N[C@H](C3=NN=C(N32)C)CC(=O)N)C4=CC=C(C=C4)Cl)C
Procedure, shortened: as §1

Measured: log2 fold change

FAM76B (UniProt Q5HYJ3)
Chain of UniProt Q5HYJ3 (Q5HYJ3 whole entry, looked up): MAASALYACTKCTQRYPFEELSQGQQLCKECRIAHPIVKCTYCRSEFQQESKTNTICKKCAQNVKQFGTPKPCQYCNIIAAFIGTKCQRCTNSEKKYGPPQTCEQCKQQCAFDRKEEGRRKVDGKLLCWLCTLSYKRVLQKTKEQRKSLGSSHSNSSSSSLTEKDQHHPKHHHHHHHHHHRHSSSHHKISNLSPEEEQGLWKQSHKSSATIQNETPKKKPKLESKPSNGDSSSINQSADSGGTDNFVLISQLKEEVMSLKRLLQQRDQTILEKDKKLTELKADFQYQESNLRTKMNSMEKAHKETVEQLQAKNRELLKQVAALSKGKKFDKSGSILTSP
inactive: [1] 0.066 | [2] 0.038 | [3] -0.099

FAM204A (UniProt Q9H8W3)
Chain of UniProt Q9H8W3 (Q9H8W3 whole entry, looked up): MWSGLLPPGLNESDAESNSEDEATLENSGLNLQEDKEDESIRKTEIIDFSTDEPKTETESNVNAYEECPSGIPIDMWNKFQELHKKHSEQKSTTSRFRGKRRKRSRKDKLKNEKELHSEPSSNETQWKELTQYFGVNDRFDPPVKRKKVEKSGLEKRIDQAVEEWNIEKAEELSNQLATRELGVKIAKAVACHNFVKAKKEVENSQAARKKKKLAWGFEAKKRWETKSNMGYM
inactive: [1] -0.102 | [3] -0.035

FOXK1 (UniProt P85037)
Chain of UniProt P85037 (P85037 whole entry, looked up): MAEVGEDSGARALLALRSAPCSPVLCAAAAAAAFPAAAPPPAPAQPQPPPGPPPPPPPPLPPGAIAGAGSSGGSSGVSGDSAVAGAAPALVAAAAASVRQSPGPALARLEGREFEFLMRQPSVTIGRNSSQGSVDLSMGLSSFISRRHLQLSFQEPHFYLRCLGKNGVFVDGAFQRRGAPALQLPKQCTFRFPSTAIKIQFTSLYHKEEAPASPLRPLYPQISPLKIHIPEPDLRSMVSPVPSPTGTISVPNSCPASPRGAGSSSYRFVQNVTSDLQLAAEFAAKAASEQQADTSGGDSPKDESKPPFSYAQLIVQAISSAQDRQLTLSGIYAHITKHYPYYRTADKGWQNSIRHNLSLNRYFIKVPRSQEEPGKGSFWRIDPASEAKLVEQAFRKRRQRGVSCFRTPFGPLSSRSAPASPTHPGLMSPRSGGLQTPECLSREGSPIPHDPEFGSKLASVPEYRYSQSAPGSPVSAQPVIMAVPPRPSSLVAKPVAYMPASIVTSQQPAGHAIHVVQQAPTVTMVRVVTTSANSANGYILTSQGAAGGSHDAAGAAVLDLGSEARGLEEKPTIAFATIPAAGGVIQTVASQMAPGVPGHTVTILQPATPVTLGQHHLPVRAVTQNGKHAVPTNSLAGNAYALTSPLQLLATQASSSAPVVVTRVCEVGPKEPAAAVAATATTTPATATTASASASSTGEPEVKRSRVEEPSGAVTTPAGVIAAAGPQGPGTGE
inactive: [4] 0.022 | [5] 0.017 | [1] -0.001 | [2] 0.032 | [3] -0.009
